KCNQ2 block = inhibitors of rat KCNQ2 potassium channel | CHO-K1 KCNQ2, FluxOR thallium flux, 20 min; hits give low values | 1.1% of 310,000 active | AID 2156 | B-score at 10 µM;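 active means fluorescence ratio B-score at most minus 3 library SDs, with starting brightness B-score within 2 library SDs, cut at about -5.5 in these data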
Target sequence (O88943 whole entry, looked up): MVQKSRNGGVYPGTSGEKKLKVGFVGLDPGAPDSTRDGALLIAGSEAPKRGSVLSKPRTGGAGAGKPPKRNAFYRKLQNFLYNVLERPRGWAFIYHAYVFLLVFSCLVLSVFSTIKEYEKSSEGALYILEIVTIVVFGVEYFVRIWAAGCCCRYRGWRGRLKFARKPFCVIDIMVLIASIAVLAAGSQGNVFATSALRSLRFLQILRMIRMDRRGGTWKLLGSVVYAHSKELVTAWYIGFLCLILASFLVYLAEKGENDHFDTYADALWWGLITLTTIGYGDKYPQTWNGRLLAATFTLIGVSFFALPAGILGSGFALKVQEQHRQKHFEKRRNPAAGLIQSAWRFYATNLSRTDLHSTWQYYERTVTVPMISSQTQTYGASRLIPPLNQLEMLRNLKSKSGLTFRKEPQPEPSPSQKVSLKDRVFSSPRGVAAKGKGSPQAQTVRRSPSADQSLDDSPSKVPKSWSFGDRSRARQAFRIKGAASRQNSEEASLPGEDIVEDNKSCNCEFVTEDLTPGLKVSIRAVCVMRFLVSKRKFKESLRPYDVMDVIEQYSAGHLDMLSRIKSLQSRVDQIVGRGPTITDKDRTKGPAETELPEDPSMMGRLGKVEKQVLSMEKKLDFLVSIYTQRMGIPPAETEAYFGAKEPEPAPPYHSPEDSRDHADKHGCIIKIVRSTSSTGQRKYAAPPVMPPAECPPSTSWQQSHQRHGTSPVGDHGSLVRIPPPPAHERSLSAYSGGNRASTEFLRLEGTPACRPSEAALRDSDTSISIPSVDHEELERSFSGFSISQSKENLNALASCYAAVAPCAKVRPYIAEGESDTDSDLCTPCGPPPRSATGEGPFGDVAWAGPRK
KCNQ2 pot = enhances the rat KCNQ2 potassium channel | CHO-K1 KCNQ2, FluxOR thallium flux fluorescence; hits give high values | B-score at 10 µM | 0.54% of 310,000 active | AID 2239;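 active means fluorescence ratio B-score at least 3 SD of library B-scores, with initial fluorescence B-score within 3 of them, cut at about 5.3 in these data; same plate scores as AID 2156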;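 further: B-score of peak minus minimum over baseline fluorescence ratio after K+ and Tl+ stimulus; positive B-score means potentiation of KCNQ2 with more thallium influx and brighter signal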
Kir21 confirm = confirmation of mouse Kir2.1 potassium channel inhibitors; shares compounds with KCNQ2 pot; Kir2.1-expressing cells, FluxOR thallium flux fluorescence; hits give low values; Tl flux remaining, % of negative control (hits give low values), % at 10 µM; 41% of 2,300 active; AID 2032;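 active means Primary-screen hit whose thallium flux fell at least 3 control SD below untreated wells in both duplicates, with normal baseline fluorescence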;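 further: 0% = blank wells without stimulus and 100% = stimulated no-compound controls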
HEK293 Tl flux = counter-screen for Kir2.1 inhibitors: effect in parental HEK293 cells | shares compounds with KCNQ2 pot | FluxOR thallium flux fluorescence; 0% = unstimulated blank wells | FluxOR signal as % of negative control (100 = no effect), % at 10 µM | 19% of 2,300 active | AID 2105;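 active means dye signal at least 3 control SD above or below untreated wells in both duplicates, raw fluorescence within 3, either direction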;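 further: percent is based on the flux ratio of peak minus minimum fluorescence over baseline F0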
CHO-K1 ctr = alters thallium flux in parental CHO-K1 cells, KCNQ2 counter-screen. shares compounds with KCNQ2 pot. FluxOR thallium flux fluorescence; zero = vehicle mean+3SD, 100% = vehicle-minus-blank window. activity increase over 3SD of controls, % at 10 µM. 43% of 1,200 active;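 active means signal rise of at least 3 SD above the untreated control mean, in both duplicate wells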;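 further: counter screen of KCNQ2 potentiator hits so any rise reflects channel-independent effects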
KCNQ1 sel pot = human KCNQ1 counter-target activity of KCNQ2 potentiators; 28% of 1,200 active; CHO KCNQ1 stable, FluxOR thallium flux fluorescence; beyond 3SD, as % of vehicle-control signal; shares compounds with KCNQ2 pot; AID 2283; activation over 3SD threshold, % at 10 µM;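 active means fluorescence ratio rise of at least 3 SD of vehicle wells above their mean, in both replicate wells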;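 further: 0% = vehicle mean plus 3 SD and 100% = vehicle minus unstimulated blank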
KCNQ2 pot confirm = rat KCNQ2 channel potentiator confirmation; CHO-KCNQ2 cells, FluxOR thallium flux fluorescence; shares compounds with KCNQ2 pot; 68% of 1,200 active; potentiation, less the hit threshold, % at 10 µM;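 active means fluorescence ratio rising 3 SD or more over the vehicle control mean in both replicates, plus primary screen hit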;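 further: peak minus minimum thallium fluorescence divided by baseline after K/Tl stimulus; 0% = vehicle mean plus 3 SD and 100% = vehicle minus unstimulated blank difference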
Kir2-1 sel = selectivity of KCNQ2 potentiators: effect on mouse Kir2.1; activity over 3SD threshold, % at 10 µM; HEK293 Kir2.1, FluxOR thallium flux fluorescence; AID 2345; shares compounds with KCNQ2 pot; 2% of 1,200 active;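 active means fluorescence ratio rise of at least 3 SD above the vehicle-control mean, seen in both replicates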;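 further: 0% = vehicle mean plus 3 SD and 100% = vehicle minus no-stimulus blank window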
KCNQ2 W236L pot = KCNQ2 potentiators acting on retigabine-insensitive rat KCNQ2 W236L mutant | CHO KCNQ2-W236L, automated patch clamp current | current increase over 3SD of negative controls (%), hits give high values, % at 25 µM | 10% of 940 active | shares compounds with KCNQ2 pot | AID 2558;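 active means current increase at least 3 SD of the untreated controls above them in both duplicate recordings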
Numbers without * were called inactive; i = inactive; . = no result shown; ! = not confirmed by another sample. This is a sample that favours compounds with a hit; in the whole collection about 1.6% have one here.

SMILES	KCNQ2 block	KCNQ2 pot	Kir21 confirm	HEK293 Tl flux	CHO-K1 ctr	KCNQ1 sel pot	KCNQ2 pot confirm	Kir2-1 sel	others
Cc1cc2c(ncn2C)c(NS(=O)(=O)c2ccc(F)cc2)c1C	i	0.03	.	.	.	.	.	.
S=c1[nH]c2cc(-c3ccccc3)ccc2o1	i	17.9*	i	499.5%*	-16.8	-5.9	99.8*	3.9*	KCNQ2 W236L pot=i
CSc1nnc(NC(=O)c2nc(S(=O)(=O)Cc3cccc(C)c3)ncc2Cl)s1	i	13.4*	.	.	-9.0	4.6*	83.6*	-61.6	KCNQ2 W236L pot=35.3%*
c1ccc(CNCCC(Cc2ccccc2)c2ccco2)cc1 (centres undefined)	i	.	17.0%*	74.0%*	.	.	.	.
COc1cc(/C=C2/SC(=S)N(CC(=O)O)C2=O)ccc1OCC(=O)Nc1ccc(C)c(C)c1	i	.	i	i	.	.	.	.
O=C(NCc1ccco1)c1cc2nc(C3CC3)cc(C(F)(F)F)n2n1	i	0.43	.	.	.	.	.	.
Cc1ccc2cc(C#N)c(NCCNC(=S)NCCCN(C)C)nc2c1C	i	.	.	.	.	.	.	.
O=C(Nc1ncc([N+](=O)[O-])s1)c1cccs1	i	7.7*!	i	i	3.5*	-14.3	-19.3	-31.8
Cc1ccc(-c2cc(-c3ccc(C)o3)nc(N)c2C#N)cc1	i	.	.	.	.	.	.	.
c1cc(CN2CCCCC2)cc(OCCCNc2nc3ccccc3s2)c1	i	.	25.5%*	i	.	.	.	.
CCN(CC)C(=O)c1ccc(CS(=O)(=O)Cc2ccccc2)cc1	i	.	.	.	.	.	.	.
Cc1ccc(S(=O)(=O)N2CCC(C(=O)Nc3ccc(S(=O)(=O)N4CCCC4)cc3)CC2)cc1C	i	.	.	.	.	.	.	.
COc1ccc(NC(=O)CSCC(=O)Nc2cc(Cl)ccc2N2CCCC2)cc1	i	7.13*	i	i	-6.6	66.1*	6.3*	-44.4	KCNQ2 W236L pot=i
S=c1nc(C2CCCCC2)n(-c2ccccc2)[nH]1	i	10.7*	i	261.5%*	41.7*	-12.0	22.3*	-31.9	KCNQ2 W236L pot=i
Cc1cccc(NC(=O)CCN2CCCC(C)C2)c1 (centres undefined)	i	0.03	.	.	.	.	.	.
COc1ccc(OC)c(S(=O)(=O)Nc2c(NC3CCCCC3)c3ccccc3oc2=O)c1	i	0.01	.	.	.	.	.	.
CSCCC(NC(=O)c1ccc(Cl)cc1)C(=O)OCC(=O)N1CCCC1=O (centres undefined)	i	8.85*	i	i	-7.8	-6.5	17.9*	-34.5	KCNQ2 W236L pot=25.6%*
COc1cc(CNCCCCO)ccc1OCc1ccccc1F	i	0.1	.	.	.	.	.	.
CSc1nc2c(c(=O)[nH]1)C(c1ccc(Cl)cc1)CC(=O)N2 (centres undefined)	i	.	i	i	.	.	.	.
O=C(Nc1cc(Cl)ccc1N1CCCC1)C1=NN(c2ccccc2)C(=O)CC1	i	.	.	.	.	.	.	.
O=C(COC(=O)COc1ccc(Cl)cc1)Nc1ccc(N2CCOCC2)cc1	i	.	.	.	.	.	.	.
Cc1ccccc1NC(=O)C(C)c1cccc(C(=O)c2ccccc2)c1 (centres undefined)	i	5.27	i	i	116.7*	13.0*	16.2*	-28.9	KCNQ2 W236L pot=i
COCCNCc1nc2sc(C)c(-c3ccccc3)c2c(=O)[nH]1	i	4.12	.	.	.	.	.	.
COc1ccc(C(CCNC(C)c2ccccc2)C(C)C)cc1 (centres undefined)	i	0.56	47.5%*	i	.	.	.	.
COc1cccc(CNC(=O)CCS(=O)(=O)c2cccs2)c1	i	0.42	.	.	.	.	.	.
SMILES	KCNQ2 block	KCNQ2 pot	Kir21 confirm	HEK293 Tl flux	CHO-K1 ctr	KCNQ1 sel pot	KCNQ2 pot confirm	Kir2-1 sel	others
Cn1/c(=N\NC(=O)C2CCCCC2)sc2ccccc21	i	9.9*	i	i	-20.8	-8.7	0.0*	-30.6	KCNQ2 W236L pot=i
COc1cc(CNc2cccc(F)c2)cc(Br)c1O	i	11.2*	i	i	2.4*	-8.2	-5.5	-22.6
CSC(=S)N/N=C(\C)c1ccccc1	i	8.71*	i	288.5%*	-12.1	-12.2	26.5*	-15.1	KCNQ2 W236L pot=9.3%*
O=C(Cc1ccccc1)NCCc1cccc(Cl)c1	i	11.1*	i	i	-12.5	-13.1	23.4*	-38.1	KCNQ2 W236L pot=i
CC1C(=O)C(C)C(c2ccccc2F)NC1c1ccccc1F (centres undefined)	i	.	.	.	.	.	.	.
CN(Cc1ccccc1)C(=O)CSc1n[nH]c(N)n1	i	.	.	.	.	.	.	.
Cc1ccc(NC2CCCN(C(=O)C3CCCC3)C2)cc1C (centres undefined)	i	0.01	.	.	.	.	.	.
CCOC(=O)CN1C(=O)N[C@@H](CCc2ccccc2)[C@@H](C(=O)OC)[C@H]1C	i	.	.	.	.	.	.	.
O=C(c1ccccc1Oc1ccc([N+](=O)[O-])cc1)N1CCOCC1	i	0.58	.	.	.	.	.	.
Cc1ccc(C(=O)NCCN2C3=NC[C@H](C(C)C)N3C[C@H]2Cc2ccc(O)cc2)cc1Br	i	.	.	.	.	.	.	.
O=C(NC(=S)Nc1ccccc1Br)c1ccco1	i	9.49*	i	181.0%*	4.9*	91.0*	18.6*	-19.6	KCNQ2 W236L pot=i
CCNC(=S)Nc1nc2c(cc1C(=O)OCC)CCCC2	i	5.49*	i	147.5%*	7.6*	-18.7	-2.2	-29.5	KCNQ2 W236L pot=i
COc1ccc(-n2c(COc3ccccc3)nnc2SCc2ccc(C#N)cc2)cc1	i	0.05	.	.	.	.	.	.
Cc1ccc(NC(=S)NC2CCSc3ccccc32)cc1C (centres undefined)	i	.	.	.	.	.	.	.
COc1cc(/C=C2\SC(=S)N(CCC(=O)N3CCCCC3)C2=O)cc(OC)c1OC	i	.	.	.	.	.	.	.
COc1ccc(Cl)cc1S(=O)(=O)N1CCC(C(=O)NC2CC2)CC1	i	1.57	.	.	.	.	.	.
Cc1nc(CCNC(=O)CC2C(=O)NCCN2Cc2ccccc2)nc2c1CCC2 (centres undefined)	i	.	.	.	.	.	.	.
COc1cc(NS(=O)(=O)c2ccc(NC(=S)Nc3ccccc3)cc2)nc(OC)n1	i	.	.	.	.	.	.	.
COc1ccc(CNc2nc3nc(C)cc(C)n3n2)cc1OC	i	0.53	.	.	.	.	.	.
COc1ccc(-c2nc(=S)c3ccc4ccccc4c3[nH]2)cc1	i	19.8*	i	151.5%*	-15.6	-48.5	22.8*	-30.8	KCNQ2 W236L pot=i
